{"source": "PubChem BioAssay (NCI)", "note": "The panel holds about 83,000 compounds, 20% with a hit somewhere; the sample as a whole holds those more often.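 The test compound was applied at a single concentration to cells in 96-well plates for 48 hours, and percent growth was recorded.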 Values without a mark were called inactive. Active and inactive are the calls of the source. The calls were made as follows: active = growth percent below 10; inactive = the rest."}
{"test_system": "SK-MEL-2 melanoma", "assay": "NCI-60 one-dose screen, 48 h (100 = growth as untreated, 0 = no growth, -100 = all killed)", "conditions": "10 µM unless noted"}
{"smiles": "CC(C)(C)c1ccc2oc(=O)n(SC(Cl)(Cl)Cl)c2c1", "growth": "93.9%"}
{"smiles": "COc1ccc2nc(-c3ccc(Cl)cc3)cc(-c3nnc(SC/C(=N/O)c4ccccc4)o3)c2c1", "growth": "61.3%"}
{"smiles": "CCOC(=O)c1c(-c2ccc(O)cc2)c(C#N)c2c(C#N)c(N)nn2c1N", "growth": "44.9%"}
{"smiles": "C=CCn1c(SCC(=O)Nc2ccc(C(=O)/C=C/c3cc(OC)c(OC)c(OC)c3)cc2)nnc1-c1ccc(Cl)cc1", "growth": "26.3%"}
{"smiles": "CCOC(=O)c1ccc(Nc2ncnc3ccc(NC(=O)c4ccccc4)cc23)cc1", "growth": "86.6%"}
{"smiles": "CCOC(=O)c1cnn(-c2nc(-c3ccc(F)cc3)c(C#N)c(N3CCOCC3)n2)c1N", "growth": "90%"}
{"smiles": "CSc1nc(-c2ccc(F)cc2)c(C#N)c(N2CCOCC2)n1", "growth": "101%"}
{"smiles": "c1ccc(Sc2ncccn2)nc1", "growth": "107%"}
{"smiles": "COc1ccc(/C=C/C(=O)/C=C(/C=C/c2ccc(OC)c(OC)c2)OB(F)F)cc1OC", "growth": "76.8%"}
{"smiles": "Cc1cccc(NC(=O)c2sc3nc4c(cc3c2N)CN(Cc2ccccc2)CC4)c1C", "growth": "30.3%"}
{"smiles": "Nc1c(C(=O)Nc2cccc3ccccc23)sc2nc3c(cc12)CCCCCC3", "growth": "5.93% (active)"}
{"smiles": "O=C1c2ccccc2C(=O)c2c1oc1c2c(=O)[nH]c2ccccc21", "growth": "76.9%"}
{"smiles": "C=CCn1c(CN2CCN(c3cc4c(cc3F)c(=O)c(C(=O)O)cn4C3CC3)CC2)n[nH]c1=S", "growth": "104%"}
{"smiles": "COc1cccc2c1-c1ccccc1C2=O", "growth": "34.3%"}
{"smiles": "COc1ccc2cc(/C=C3\\N=C(c4cc(OC)c(OC)c(OC)c4)OC3=O)c(OC)nc2c1", "growth": "106%"}
{"smiles": "C=CCn1c(SCC(=O)Nc2ccc(C(=O)/C=C/c3cc(OC)c(OC)c(OC)c3)cc2)nnc1-c1ccccc1", "growth": "101%"}
{"smiles": "O=C(CCCC(=O)Nc1ccc(-n2nnc3cc(Cl)c(Cl)cc32)cc1)Nc1ccc(-n2nnc3cc(Cl)c(Cl)cc32)cc1", "growth": "53.8%"}
{"smiles": "COc1ccc(Nc2cc(NC(=O)CNc3cc(OC)c(Cl)c(OC)c3Cl)ncn2)cc1", "growth": "84.8%"}
{"smiles": "COc1cc(NC(=O)Nc2cnc(Nc3ccc(N4CCOCC4)cc3)nc2Oc2ccc(C(F)(F)F)cc2)cc(OC)c1", "growth": "108%"}
{"smiles": "CCCCN(CCCC)CC(CN(CC)CC)OC(=O)Nc1ccccc1", "note": "(stereo unspecified)", "growth": "99.4%"}
{"smiles": "N#Cc1ccc(N2Cc3cc(Cl)ccc3OC3=C2C(=O)N(Cc2ccccc2)C3=O)cc1", "growth": "-38.7% (active)"}
{"smiles": "Nc1c(C(=O)Nc2cccc3ccccc23)sc2nc3c(cc12)CCCCC3", "growth": "50.5%"}
{"smiles": "Cc1cc(C)cc(Nc2nccc(-c3c(-c4ccc(F)cc4)ncn3C3CCNCC3)n2)c1", "growth": "21.4%"}
{"smiles": "Nc1c(C(=O)Nc2cccc3ccccc23)sc2nc3c(cc12)COCC3", "growth": "49.1%"}
{"smiles": "CC(C)Cc1cc(CNC(=O)C2[C@H]3CN(C(=O)c4ccccc4)C[C@@H]23)nn1-c1ccccc1", "note": "(stereo partly specified)", "growth": "83.8%"}
{"smiles": "O=C1c2ccccc2C(=O)c2c1oc1c2c(=O)[nH]c2ccc(Cl)cc21", "growth": "31.8%"}
{"smiles": "C=C1C(=O)O[C@H]2[C@H]1CC/C(C=Nc1c(N)cc(F)cc1Br)=C\\CC[C@@]1(C)O[C@@H]21", "growth": "86.7%"}
{"smiles": "Nc1ccc2c(c1)C(=O)C(=O)c1c-2nc2ccccn12", "growth": "-32.1% (active)"}
{"smiles": "C#C[C@@]1(O)[C@@H](CO)O[C@@H](n2cc(F)c3c(N)ncnc32)[C@@H]1O", "growth": "-1.11% (active)"}
{"smiles": "C=C(C)[C@@H]1CCC=C2CC[C@]3(C)[C@H](CC[C@@H]4[C@@]5(C)CCCNC(C)(C)[C@@H]5CC[C@]43C)[C@H]21", "growth": "77.9%"}
{"smiles": "COc1ccc(/C=C/C(=O)C(CC2CCC2)C(=O)/C=C/c2ccc(OC)c(OC)c2)cc1OC", "growth": "-16.7% (active)"}
{"smiles": "CCOC(=O)C1=C(C)n2nc(CC#N)c(C#N)c2NC1c1ccc(CC)cc1", "note": "(stereo unspecified)", "growth": "106%"}
{"smiles": "CCCCc1ccc(N=Nc2ccc(OCC[N+](C)(C)C)cc2)cc1", "growth": "93.6%"}
{"smiles": "CC(C)NS(=O)(=O)c1cccc(-c2ccc3c4c(n(CCCN(C)C)c(=O)c3c2)-c2ccccc2C4=O)c1", "growth": "101%"}
{"smiles": "COc1ccc2[nH]c(=O)c(/C=C/C(=O)c3ccccc3OC)cc2c1", "growth": "-2.52% (active)"}
{"smiles": "CCOC(=O)c1c(C)nc2c(c1N)/C(=C/c1cccs1)C(=O)N2Cc1ccccc1", "growth": "60%"}
{"smiles": "C/C(=N/Nc1nc2ccccc2n1C)c1ccccn1", "growth": "39.8%"}
{"smiles": "CC(C)NS(=O)(=O)c1cccc(-c2ccc3c(=O)n(CCCN)c4c(c3c2)C(=O)c2ccccc2-4)c1", "growth": "111%"}
{"test_system": "EKVX NSCLC", "assay": "NCI-60 one-dose screen, 48 h (100 = growth as untreated, 0 = no growth, -100 = all killed)", "conditions": "10 µM unless noted"}
{"smiles": "CC(C)(C)c1ccc2oc(=O)n(SC(Cl)(Cl)Cl)c2c1", "growth": "92.2%"}
{"smiles": "COc1ccc2nc(-c3ccc(Cl)cc3)cc(-c3nnc(SC/C(=N/O)c4ccccc4)o3)c2c1", "growth": "72.8%"}
{"smiles": "CCOC(=O)c1c(-c2ccc(O)cc2)c(C#N)c2c(C#N)c(N)nn2c1N", "growth": "71.6%"}
{"smiles": "C=CCn1c(SCC(=O)Nc2ccc(C(=O)/C=C/c3cc(OC)c(OC)c(OC)c3)cc2)nnc1-c1ccc(Cl)cc1", "growth": "21.6%"}
{"smiles": "CCOC(=O)c1ccc(Nc2ncnc3ccc(NC(=O)c4ccccc4)cc23)cc1", "growth": "80.3%"}
{"smiles": "CCOC(=O)c1cnn(-c2nc(-c3ccc(F)cc3)c(C#N)c(N3CCOCC3)n2)c1N", "growth": "92.9%"}
{"smiles": "CSc1nc(-c2ccc(F)cc2)c(C#N)c(N2CCOCC2)n1", "growth": "88.6%"}
{"smiles": "c1ccc(Sc2ncccn2)nc1", "growth": "106%"}
{"smiles": "COc1ccc(/C=C/C(=O)/C=C(/C=C/c2ccc(OC)c(OC)c2)OB(F)F)cc1OC", "growth": "38%"}
{"smiles": "Cc1cccc(NC(=O)c2sc3nc4c(cc3c2N)CN(Cc2ccccc2)CC4)c1C", "growth": "44.1%"}
{"smiles": "Nc1c(C(=O)Nc2cccc3ccccc23)sc2nc3c(cc12)CCCCCC3", "growth": "41.6%"}
{"smiles": "O=C1c2ccccc2C(=O)c2c1oc1c2c(=O)[nH]c2ccccc21", "growth": "27.4%"}
{"smiles": "C=CCn1c(CN2CCN(c3cc4c(cc3F)c(=O)c(C(=O)O)cn4C3CC3)CC2)n[nH]c1=S", "growth": "101%"}
{"smiles": "COc1cccc2c1-c1ccccc1C2=O", "growth": "40.7%"}
{"smiles": "COc1ccc2cc(/C=C3\\N=C(c4cc(OC)c(OC)c(OC)c4)OC3=O)c(OC)nc2c1", "growth": "103%"}
{"smiles": "C=CCn1c(SCC(=O)Nc2ccc(C(=O)/C=C/c3cc(OC)c(OC)c(OC)c3)cc2)nnc1-c1ccccc1", "growth": "95.8%"}
{"smiles": "O=C(CCCC(=O)Nc1ccc(-n2nnc3cc(Cl)c(Cl)cc32)cc1)Nc1ccc(-n2nnc3cc(Cl)c(Cl)cc32)cc1", "growth": "64.4%"}
{"smiles": "COc1ccc(Nc2cc(NC(=O)CNc3cc(OC)c(Cl)c(OC)c3Cl)ncn2)cc1", "growth": "72.2%"}
{"smiles": "COc1cc(NC(=O)Nc2cnc(Nc3ccc(N4CCOCC4)cc3)nc2Oc2ccc(C(F)(F)F)cc2)cc(OC)c1", "growth": "106%"}
{"smiles": "CCCCN(CCCC)CC(CN(CC)CC)OC(=O)Nc1ccccc1", "note": "(stereo unspecified)", "growth": "91.7%"}
{"smiles": "N#Cc1ccc(N2Cc3cc(Cl)ccc3OC3=C2C(=O)N(Cc2ccccc2)C3=O)cc1", "growth": "43.8%"}
{"smiles": "Nc1c(C(=O)Nc2cccc3ccccc23)sc2nc3c(cc12)CCCCC3", "growth": "40.4%"}
{"smiles": "Cc1cc(C)cc(Nc2nccc(-c3c(-c4ccc(F)cc4)ncn3C3CCNCC3)n2)c1", "growth": "27.4%"}
{"smiles": "Nc1c(C(=O)Nc2cccc3ccccc23)sc2nc3c(cc12)COCC3", "growth": "85.1%"}
{"smiles": "CC(C)Cc1cc(CNC(=O)C2[C@H]3CN(C(=O)c4ccccc4)C[C@@H]23)nn1-c1ccccc1", "note": "(stereo partly specified)", "growth": "92.8%"}
{"smiles": "O=C1c2ccccc2C(=O)c2c1oc1c2c(=O)[nH]c2ccc(Cl)cc21", "growth": "15.2%"}
{"smiles": "C=C1C(=O)O[C@H]2[C@H]1CC/C(C=Nc1c(N)cc(F)cc1Br)=C\\CC[C@@]1(C)O[C@@H]21", "growth": "75.2%"}
{"smiles": "Nc1ccc2c(c1)C(=O)C(=O)c1c-2nc2ccccn12", "growth": "31.5%"}
{"smiles": "C#C[C@@]1(O)[C@@H](CO)O[C@@H](n2cc(F)c3c(N)ncnc32)[C@@H]1O", "growth": "1.34% (active)"}
{"smiles": "C=C(C)[C@@H]1CCC=C2CC[C@]3(C)[C@H](CC[C@@H]4[C@@]5(C)CCCNC(C)(C)[C@@H]5CC[C@]43C)[C@H]21", "growth": "94.6%"}
{"smiles": "COc1ccc(/C=C/C(=O)C(CC2CCC2)C(=O)/C=C/c2ccc(OC)c(OC)c2)cc1OC", "growth": "-0.196% (active)"}
{"smiles": "CCOC(=O)C1=C(C)n2nc(CC#N)c(C#N)c2NC1c1ccc(CC)cc1", "note": "(stereo unspecified)", "growth": "82.4%"}
{"smiles": "CCCCc1ccc(N=Nc2ccc(OCC[N+](C)(C)C)cc2)cc1", "growth": "85.1%"}
{"smiles": "CC(C)NS(=O)(=O)c1cccc(-c2ccc3c4c(n(CCCN(C)C)c(=O)c3c2)-c2ccccc2C4=O)c1", "growth": "105%"}
{"smiles": "COc1ccc2[nH]c(=O)c(/C=C/C(=O)c3ccccc3OC)cc2c1", "growth": "37.8%"}
{"smiles": "CCOC(=O)c1c(C)nc2c(c1N)/C(=C/c1cccs1)C(=O)N2Cc1ccccc1", "growth": "82%"}
{"smiles": "C/C(=N/Nc1nc2ccccc2n1C)c1ccccn1", "growth": "6.63% (active)"}
{"smiles": "CC(C)NS(=O)(=O)c1cccc(-c2ccc3c(=O)n(CCCN)c4c(c3c2)C(=O)c2ccccc2-4)c1", "growth": "100%"}
